Bioassay records (PubChem)
In the library only some 4% were active in any assay of this set; here they are far more common.
TROY NFkB inh: inhibitors of TROY-dependent NF-kB signaling; inhibition, % at 10 µM; Q293 LMP1-TROYcd NF-kB luciferase reporter, 4 h; 360,000 compounds, 0.98% hits;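 active = compounds whose plate-normalised and pattern-corrected inhibition of the luciferase reporter signal at the single screening dose is 50% or more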
KKLEB tox: CF airway cell cytotoxicity counter-screen | activity change (cytotoxicity), % at 5 µM | 360,000 compounds, 0.36% hits | KKLEB CF airway cells viability, ATPlite luminescence, overnight; active compounds read low; cells stimulated with P. aeruginosa culture filtrate;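 active = corrected activity change at or below -50% at 5 µM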
CF NFkB inh: blocks PAF-induced NF-kB reporter in cystic fibrosis cells | KKLEB NF-kB-GFP reporter, GFP fluorescence overnight | inhibition, % at 5 µM | 360,000 compounds, 0.86% hits | AID 588850;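 active = at least 50% inhibition at 5 µM, scaled per plate between neutral and stimulator controls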;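 note: PAF is a Pseudomonas aeruginosa culture filtrate used as stimulus; plate controls were PAF-stimulated DMSO wells for no effect and unstimulated DMSO wells for full effect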
TWEAK-Fn14 inh: TWEAK-Fn14 signaling inhibition; TWEAK-stimulated Fn14 reporter cells, luciferase luminescence, 8 h; inhibition, % at 10 µM; 360,000 compounds, 2% hits; AID 1159606; in the data active = inhibition above about 50%
Peg3 promoter: Peg3 promoter activity inhibition; HeLa PEG-Prom luciferase reporter, luminescence, overnight; inhibition, % at 20 µM; 360,000 compounds, 1.7% hits;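 active = inhibition of at least 50% at 20 µM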
HIF-2a inh: inhibitors of HIF-2a. 786-0 RCC cells HIF-2a reporter, luciferase luminescence, overnight. inhibition, % at 18.8 µM. 360,000 compounds, 0.72% hits. AID 624352;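 active = inhibition of the luminescence signal of 40% or more relative to plate controls, in a single-dose primary screen at 18.75 µM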
* = called active by the depositor; / = not tested or not shown.

SMILES	TROY NFkB inh	KKLEB tox	CF NFkB inh	TWEAK-Fn14 inh	Peg3 promoter	HIF-2a inh
COc1cc([N+](=O)[O-])cc(/C=N/NC(=O)C(C)Nc2cccc3ccccc23)c1O (configuration not stated)	57*	-2	12	87*	31	5
Cc1cc(C)n(-c2nc(SCCN(C)C)c3c4c(sc3n2)CCCC4)n1	17	-31	12	-41	83*	-271
O=C(NCCN1CCN(S(=O)(=O)c2ccc(F)cc2)CC1)C(=O)NCc1ccccc1	-17	6	-2	32	3	11
O=C(NNC(=O)c1cc(-c2ccccc2)nn1-c1ccccc1)c1ccccc1	-26	-13	-25	-1	-53	-34
CC(C)(C)c1ccc(O)c(N=Cc2cc(Br)ccc2O)c1	85*	-28	4	88*	47	52*
CCN1CCN(c2c(/C=C3\SC(=S)N(Cc4ccco4)C3=O)c(C)c(C#N)c(=O)n2C)CC1	-14	-6	-6	8	42	1
CCCCCc1c2c(cc(O)c1C(=O)O)OC(=O)c1c(cc(OC)cc1C(=O)CCCC)O2	62*	-4	42	14	22	9
O=C(COc1ccccc1Cl)Nc1nc(-c2ccncc2)cs1	37	-16	1	53*	-11	-27
O=C(NCC(=O)N1CCCCC1)c1ccc(Br)o1	-3	11	-3	8	-54	-95
O=S(=O)(Nc1cccc2cccnc12)c1ccc(S(=O)(=O)N2CCCC2)cc1	28	14	-13	16	50*	7
O=C(OCc1nnc(-c2ccccc2)o1)c1ccc2ccccc2n1	/	6	-2	79*	-61	-72
CCC(C)(NC(=O)c1ccc2c(c1)OCO2)C(=O)NC1CCCCC1 (configuration not stated)	7	1	-7	51*	21	11
Cc1csc(NC(=O)c2ccc(OCC3CCCO3)cc2)n1 (configuration not stated)	23	-13	-3	69*	-57	-23
CNC(=O)C1CC(=O)N(CCc2ccc(OC)c(OC)c2)C(=Nc2ccc(F)cc2)S1 (configuration not stated)	2	4	-2	-5	18	14
CS(=O)(=O)N(CC(=O)Nc1cccc([N+](=O)[O-])c1)c1ccccc1F	3	-15	18	-3	-2	23
O=S1(=O)N=C(Oc2cccc3ccccc23)c2ccccc21	58*	-6	3	23	12	-10
O=C(C1CCCN1C(=O)c1cccs1)N1CCN(S(=O)(=O)c2ccc(F)cc2)CC1 (configuration not stated)	16	5	-20	16	-1	7
OC(COCC(F)(F)C(F)(F)C(F)(F)C(F)F)Cn1c2ccc(Cl)cc2c2cc(Cl)ccc21 (configuration not stated)	57*	-17	46	64*	63*	-7
Cc1ccc(C)c(C(=O)NCCN(C)C)c1	-16	0	-13	1	7	26
CC(C)n1c(SCc2cc(=O)[nH]c3ccccc23)nc2c1c(=O)n(C)c(=O)n2C	2	-5	11	0	17	6
CN(C)Cc1ccc(-c2nc3cccc4c3n2CCNC4=O)cc1	-4	5	14	14	58*	-5
O=C1C=CC(=O)N1c1ccc2c(c1)Cc1cc(F)ccc1-2	-51	-12	26	15	97*	-5
Cc1cc2nc(-c3ccc(SCc4ccc(C(=O)O)cc4)nc3)[nH]c2cc1C	52*	6	-9	22	-134	-188
CSc1cccc(NS(=O)(=O)c2cccc3nsnc23)c1	7	-4	2	-1	17	3
Cc1cc(C)c(NC(=O)CN(C)CC(=O)Nc2cccc(S(=O)(=O)N(C)c3ccccc3)c2)c(C)c1	37	-3	11	53*	58*	3
SMILES	TROY NFkB inh	KKLEB tox	CF NFkB inh	TWEAK-Fn14 inh	Peg3 promoter	HIF-2a inh
Cc1ccc(-c2cc(C(=O)N3CCCC3)no2)cc1	50*	-22	-26	83*	-15	11
Cc1ccc(C(=O)Nc2cccc(C(F)(F)F)c2)cc1Nc1ncnc2nc[nH]c12	28	8	69*	2	38	26
CCNc1ccccc(C(=O)/C=C/c2ccc3c(c2)OCO3)c1=O	6	-3	-4	0	-16	5
O=C(Cc1ccc(F)cc1)Nc1nc(-c2ccc(F)c(F)c2)cs1	75*	12	-30	45	-21	-92
Cc1cc(N2CCOCC2)n2ncc(-c3ccccc3)c2n1	75*	-6	5	86*	-41	-61
CCOC(=O)C(C(=O)OCC)c1cc(Br)c2noc3c2c1C(=O)c1ccccc1-3	11	-38	75*	20	113*	35
COc1cccc(C(=O)NCC(=O)OC(C)C(=O)NC23CC4CC(CC(C4)C2)C3)c1 (configuration not stated)	8	-10	17	27	6	20
COc1ccc(C2N(c3ccccc3)C(=O)C2(F)F)cc1OC (configuration not stated)	7	-6	20	-10	15	16
